Experimental data as given in PubChem BioAssay.
Calls of active or inactive are those of the source. Unless noted, how the calls were made is not given here.

Legend:
[1] = resazurin metabolic signal in HepG2 cells – cell-based, resazurin fluorescence, 24 h, PK04 Diversity Set, profiling panel (AID 1172); conditions: HepG2 viability, higher = more signal; further: test concentration not given here
[2] = budding yeast growth changes without added modifier – OD600, strain BY4716, 24 h, basal condition, primary screen (AID 1173); conditions: S. cerevisiae BY4716 growth, OD600, 24 h; higher = more signal, called active from +8 up or from −8 down
[3] = viability profiling in MM1S myeloma cells – cell-based, resazurin fluorescence, basal, 24 h, PK04 Diversity Set, profiling panel (AID 1174); conditions: higher = more signal, called active from +8 up or from −8 down;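 further: MM1S multiple myeloma cell line; test concentration not given here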
[4] = target: Dihydroorotate dehydrogenase (quinone), mitochondrial (Plasmodium falciparum (isolate 3D7)) (UniProt Q08210); assay: inhibition of P. falciparum DHODH – biochemical, C-terminal His tag, absorbance 600 nm, primary screen (AID 1175); conditions: PfDHODH enzyme, DCIP absorbance 600 nm; higher = more signal, called active from +8 up or from −8 down;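 further: recombinant parasite enzyme with a five histidine tag at its C terminus; test concentration not given here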
Sequence of Dihydroorotate dehydrogenase (quinone), mitochondrial (Plasmodium falciparum (isolate 3D7)) (Q08210 whole entry, looked up): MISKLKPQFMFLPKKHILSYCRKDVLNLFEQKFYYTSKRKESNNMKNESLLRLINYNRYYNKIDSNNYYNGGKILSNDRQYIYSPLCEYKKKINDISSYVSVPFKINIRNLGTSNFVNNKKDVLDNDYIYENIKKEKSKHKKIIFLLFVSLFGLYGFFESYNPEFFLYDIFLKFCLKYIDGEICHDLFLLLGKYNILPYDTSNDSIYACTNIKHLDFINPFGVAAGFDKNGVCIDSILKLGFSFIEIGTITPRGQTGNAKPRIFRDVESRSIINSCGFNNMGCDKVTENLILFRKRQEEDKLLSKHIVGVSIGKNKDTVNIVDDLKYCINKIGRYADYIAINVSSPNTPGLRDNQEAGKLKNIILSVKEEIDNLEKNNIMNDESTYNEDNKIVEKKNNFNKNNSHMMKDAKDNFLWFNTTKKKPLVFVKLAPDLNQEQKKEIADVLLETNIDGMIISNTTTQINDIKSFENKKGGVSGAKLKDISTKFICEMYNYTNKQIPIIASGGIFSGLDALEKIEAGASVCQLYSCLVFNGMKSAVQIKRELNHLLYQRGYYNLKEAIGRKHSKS

[5] = inhibition of PAO1 biofilm formation – strain PAO1, LB-PBS medium, absorbance 600 nm, primary screen (AID 1176); further: test concentration not given here; conditions: P. aeruginosa PAO1 growth/biofilm, A600, 12 h; higher = more signal
[6] = growth modulation of vineyard yeast isolate – strain RM11-1a, OD600, basal, 24 h, primary screen (AID 1177);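 further: cultures grown under basal conditions with no added stressor; test concentration not given here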; conditions: S. cerevisiae RM11-1a growth, OD600, 24 h; higher = more signal, called active from +8 up or from −8 down
[7] = growth of efflux-deficient E. coli DRC39 – strain DRC39, OD650, 24 h, E. coli filamentation inducers, primary screen (AID 1178);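 further: growth measured as culture turbidity by optical density at 650 nm; test concentration not given here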; conditions: E. coli DRC39 acrAB, higher = more signal, called active from +8 up or from −8 down
[8] = growth of efflux-deficient E. coli DRC39 – strain DRC39, OD650, 48 h, E. coli filamentation inducers, primary screen (AID 1179);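 further: screen aims at cell division blockers that make cells filament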; conditions: E. coli DRC39 delta-acrAB growth, higher = more signal, called active from +8 up or from −8 down
[9] = viability profiling in RPMI8226 myeloma cells – cell-based, resazurin fluorescence, basal, 24 h, PK04 Diversity Set, profiling panel (AID 1180); conditions: higher = more signal;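 further: RPMI8826 multiple myeloma cell line at 5000 cells per well; test concentration not given here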
[10] = target: E3 ubiquitin-protein ligase XIAP (Homo sapiens) (UniProt P98170); assay: small molecules binding XIAP protein – biophysical, small-molecule microarray, fluorescence 635 nm, primary screen (AID 1181); conditions: higher = more signal;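 further: score merges 667 nm emission and signal to noise over triplicate slides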
Sequence of E3 ubiquitin-protein ligase XIAP (Homo sapiens) (P98170 whole entry, looked up): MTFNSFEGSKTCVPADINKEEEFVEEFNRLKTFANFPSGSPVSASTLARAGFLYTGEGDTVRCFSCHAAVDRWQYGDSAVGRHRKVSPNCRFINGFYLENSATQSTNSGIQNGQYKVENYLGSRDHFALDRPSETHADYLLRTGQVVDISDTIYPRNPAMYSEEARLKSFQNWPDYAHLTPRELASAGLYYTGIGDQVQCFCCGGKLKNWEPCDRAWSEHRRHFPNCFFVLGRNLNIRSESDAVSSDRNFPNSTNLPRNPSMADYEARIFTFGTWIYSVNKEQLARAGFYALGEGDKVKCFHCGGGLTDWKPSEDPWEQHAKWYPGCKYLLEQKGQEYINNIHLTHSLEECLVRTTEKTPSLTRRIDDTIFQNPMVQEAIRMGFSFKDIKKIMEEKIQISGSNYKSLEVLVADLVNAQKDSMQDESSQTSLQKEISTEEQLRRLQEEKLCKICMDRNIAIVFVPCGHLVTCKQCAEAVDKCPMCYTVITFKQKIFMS

Compound	z-score [1]	z-score [2]	z-score [3]	composite z-score [4]	z-score [5]	z-score [6]	z-score [7]	z-score [8]	z-score [9]	composite z-score [10]
CCC#CCN(Cc1ccccc1Br)[C@H](/C=C/C1CC1)[C@@H](O)Cc1ccccc1	2.23	-3.06 (inactive)	1.93 (inactive)	-0.769 (inactive)	0.686 (inactive)	-2.7 (inactive)	1.96 (inactive)	0.706 (inactive)	0.329	-0.144
COCCOC(=O)N1C(=O)[C@@]2(c3ccccc31)[C@H](c1ccc(O)cc1)N1[C@H](c3ccccc3)[C@H](c3ccccc3)OC(=O)[C@H]1[C@@H]2C(=O)N1CCN(c2ncccn2)CC1	0.0716	0.353 (inactive)	-0.183 (inactive)	-0.18 (inactive)	2.33 (inactive)	-0.451 (inactive)	-0.838 (inactive)	-0.935 (inactive)	-0.0522	0.147
CCCNC(=O)[C@@H]1c2ccccc2C(=O)N(Cc2ccc(OC(F)(F)F)cc2)[C@H]1c1ccc(CO)cc1	0.266	0.0357 (inactive)	0.186 (inactive)	-0.966 (inactive)	-0.217 (inactive)	0.532 (inactive)	0.659 (inactive)	1.34 (inactive)	0.584	0.155
COC(=O)[C@@]1(Cc2ccc(OC)cc2)[C@H]2c3cc(C(=O)N(C)C)n(Cc4ccc(OC(F)(F)F)cc4)c3C[C@H]2CN1C(=O)c1ccccc1	-0.409	0.633 (inactive)	-6.89 (inactive)	0.546 (inactive)	0.619 (inactive)	1.63 (inactive)	-0.728 (inactive)	-0.804 (inactive)	-3.56	0.422
CCCC=C(CCC)[C@@H](NC(=O)c1cccs1)c1ccc(C(=O)OC)cc1	0.756	1.07 (inactive)	0.645 (inactive)	0.519 (inactive)	-0.94 (inactive)	-0.27 (inactive)	0.204 (inactive)	-0.814 (inactive)	0.429	-0.031
C=CCNC(=O)[C@H]1[C@@H]2C(=O)O[C@@H](c3ccccc3)[C@@H](c3ccccc3)N2[C@@H](c2ccccc2OCCO)[C@]12C(=O)N(C(=O)OCCOC)c1ccc(C#CC3(O)CCCCCC3)cc12	-0.536	-0.0911 (inactive)	-3.39 (inactive)	-1.12 (inactive)	2.42 (inactive)	0.0382 (inactive)	0.0979 (inactive)	0.975 (inactive)	-4.17	-0.259
O=C1N(CCS(=O)(=O)c2ccccc2)c2ccccc2[C@H]2OC(c3ccc(OCCCO)cc3)=N[C@@]12Cc1ccccc1	0.676	-0.148 (inactive)	-2.38 (inactive)	-0.0331 (inactive)	0.755 (inactive)	2.01 (inactive)	2.46 (inactive)	1.13 (inactive)	-1.96	0.211
CC(C)N1C(=O)C[C@@](C(=O)NC2CC2)(c2ccc([N+](=O)[O-])cc2)[C@H]1c1ccc(CO)cc1	-0.557	-0.693 (inactive)	0.616 (inactive)	-0.236 (inactive)	1.6 (inactive)	-0.437 (inactive)	0.209 (inactive)	0.167 (inactive)	0.499	0.236
COC(=O)[C@@]1(Cc2ccc(OC)cc2)[C@H]2c3cc(C(=O)N4CCCC4)n(CCO)c3C[C@H]2CN1C(=O)c1ccccc1	-1.39	0.91 (inactive)	-2.2 (inactive)	-0.203 (inactive)	0.632 (inactive)	0.941 (inactive)	-0.614 (inactive)	-1.21 (inactive)	-0.861	0.311
COC(=O)C1=CC(CCCO)=CC(c2cccs2)N(Cc2cccc(OC(F)(F)F)c2)C=C1C(=O)OC (stereo not given)	-0.872	-0.487 (inactive)	-1.46 (inactive)	-3.05 (inactive)	0.82 (inactive)	0.0036 (inactive)	0.581 (inactive)	0.153 (inactive)	-1.16	-0.0756
CCOC(=O)C[C@H]1[C@H](OC(=O)Cc2ccc3c(c2)OCO3)[C@@H](NC(=O)c2ccc3ccccc3n2)c2cc(OCCCO)ccc2N1C(=O)c1ccccc1	0.374	-0.407 (inactive)	-1.51 (inactive)	-0.32 (inactive)	-0.325 (inactive)	0.946 (inactive)	-0.247 (inactive)	0.208 (inactive)	-0.139	0.134
COc1ccc([Si](C)(C)[C@@H]2[C@@H](CC(=O)N(CCO)Cc3ccccc3)O[C@]3(C(=O)N(Cc4cccc(N5CCCCC5=O)c4)c4ccccc43)[C@H]2C)cc1	-0.369	0.594 (inactive)	-1.72 (inactive)	-1 (inactive)	1.63 (inactive)	2.63 (inactive)	0.899 (inactive)	0.246 (inactive)	-1.74	-0.138
COc1ccc([Si](C)(C)[C@@H]2[C@@H](CCO)O[C@]3(C(=O)N(Cc4ccccc4)c4ccc(N5C(=O)c6cccc7cccc5c67)cc43)[C@H]2C)cc1	-0.0019	0.282 (inactive)	0.274 (inactive)	-0.488 (inactive)	2.24 (inactive)	4.59 (inactive)	2.16 (inactive)	1.45 (inactive)	-0.298	-0.152
COc1ccc([Si](C)(C)[C@@H]2[C@@H](CCO)O[C@]3(C(=O)N(Cc4ccccc4)c4ccc(NC(=O)[C@H](C)O)cc43)[C@H]2C)cc1	-4.57	2.31 (inactive)	-6.39 (inactive)	-0.347 (inactive)	1.45 (inactive)	5.11 (inactive)	0.912 (inactive)	0.477 (inactive)	-6.12	0.157
CCOC(=O)C1=CC[C@@H](c2ccccc2F)N(S(=O)(=O)c2ccc(C)cc2)[C@H]1c1ccccc1	0.325	0.837 (inactive)	-0.0773 (inactive)	-0.496 (inactive)	0.698 (inactive)	0.262 (inactive)	-0.308 (inactive)	-0.35 (inactive)	-0.781	-0.195
COC(=O)[C@@]1(Cc2ccc(OC)cc2)[C@H]2c3cc(C(=O)N(C)C)n(Cc4ccc(C)o4)c3C[C@H]2CN1C(=O)c1ccccc1	-0.239	0.256 (inactive)	-3.45 (inactive)	0.376 (inactive)	-0.719 (inactive)	1.54 (inactive)	0.502 (inactive)	-0.0131 (inactive)	-4.83	0.072
[N-]=[N+]=NCc1ccccc1C[C@@]1(C(N)=O)N=C(c2ccc(OCCCO)cc2)O[C@@H]1c1ccccc1	0.0565	-0.165 (inactive)	-1.22 (inactive)	-0.239 (inactive)	0.563 (inactive)	0.115 (inactive)	0.0937 (inactive)	-1.12 (inactive)	-1.37	-0.11
Cc1ccc(S[C@]2(C(=O)NCC(F)(F)F)CC(=O)N(Cc3cc(C(F)(F)F)cc(C(F)(F)F)c3)[C@@H]2c2ccc(CO)cc2I)cc1	1.02	-3.16 (inactive)	-1.99 (inactive)	-0.845 (inactive)	-0.522 (inactive)	-0.974 (inactive)	-0.301 (inactive)	-0.0582 (inactive)	-2.03	-0.325
COc1cc2c(cc1O)C(C1CC1)N(C)CC2 (stereo not given)	0.0514	-0.391 (inactive)	0.509 (inactive)	-0.501 (inactive)	-0.572 (inactive)	-0.0321 (inactive)	0.115 (inactive)	0.0029 (inactive)	-0.0158	0.175
CO[C@H]1O[C@H](CO)[C@@H](OC(=O)CCc2ccccc2)[C@@H]2OC(=O)[C@@H](Cc3ccccc3)C/C=C/C[C@H](Cc3ccccc3)C(=O)O[C@@H]12	0.195	-0.559 (inactive)	-0.887 (inactive)	-1.53 (inactive)	-0.661 (inactive)	0.532 (inactive)	1.06 (inactive)	1.79 (inactive)	0.943	0.913
CO[C@H]1O[C@H](CO)[C@@H](OC(=O)Nc2ccc3c(c2)OCO3)[C@H](OC(=O)Nc2ccc3c(c2)OCO3)[C@@H]1OC(=O)Nc1ccc2c(c1)OCO2	-0.907	1.44 (inactive)	-0.309 (inactive)	-0.732 (inactive)	1.05 (inactive)	1.81 (inactive)	1.01 (inactive)	-0.147 (inactive)	-0.472	0.374
C=CCC(OC(C)=O)[C@@H]1[C@@H](N(Cc2ccc(-c3cccc(C(F)(F)F)c3)o2)C(=O)Cc2ccc(OC)cc2)c2cc(OCCCO)ccc2N1C(=O)c1ccc(-c2ccccc2)cc1 (stereo not given in full)	-1.35	-0.0331 (inactive)	-0.0666 (inactive)	0.821 (inactive)	-0.24 (inactive)	0.0869 (inactive)	-0.165 (inactive)	-0.555 (inactive)	-0.197	0.125
CN(C)CCCCCCNC(=O)[C@@H]1C[C@@H]2C(=O)N3CCC[C@H]3C(=O)N2[C@@H]1c1cccc(OCCO)c1	-2.4	0.451 (inactive)	-0.727 (inactive)	-0.595 (inactive)	-0.267 (inactive)	0.363 (inactive)	0.0047 (inactive)	-0.391 (inactive)	-0.946	-0.0062
